Source: PubChem BioAssay
Shown are actives, neighbours in structure and some others; about 5.6% of the full set was active somewhere.
PHOSPHO1 block: PubChem AID 1565; 290,000 compounds, 1.1% hits; Phosphoethanolamine/phosphocholine phosphatase (Homo sapiens), Q8TCT1; recombinant PHOSPHO1, absorbance phosphatase assay; inhibition, % at 13.3 µM; in the data active means inhibition above about 60%
Target sequence (Q8TCT1 whole entry, looked up): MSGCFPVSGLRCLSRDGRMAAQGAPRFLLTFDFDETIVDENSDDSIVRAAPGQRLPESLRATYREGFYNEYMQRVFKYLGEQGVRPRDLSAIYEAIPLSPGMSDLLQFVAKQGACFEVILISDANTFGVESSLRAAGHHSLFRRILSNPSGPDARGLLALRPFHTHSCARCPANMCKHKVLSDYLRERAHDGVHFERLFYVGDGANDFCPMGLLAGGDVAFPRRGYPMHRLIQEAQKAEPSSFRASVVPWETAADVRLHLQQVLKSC
ALR inh: inhibitors of human ALR sulfhydryl oxidase, primary screen, biochemical, H2O2 detection, HRP-luminol luminescence, single point; FAD-linked sulfhydryl oxidase ALR (Homo sapiens), P55789; purified ALR, DTT oxidation; inhibition, % (concentration not given with the values); 290,000 compounds, 3.8% hits; AID 485317, 2010;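 active means mean replicate inhibition above about 79%, with every replicate also reaching it, limit read from the data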
Target sequence (P55789 whole entry, looked up): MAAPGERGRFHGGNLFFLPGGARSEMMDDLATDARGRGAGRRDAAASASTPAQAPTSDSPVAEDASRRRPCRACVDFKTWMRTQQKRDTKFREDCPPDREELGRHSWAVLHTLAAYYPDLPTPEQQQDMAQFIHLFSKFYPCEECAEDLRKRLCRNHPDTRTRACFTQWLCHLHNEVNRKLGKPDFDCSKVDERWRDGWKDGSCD
Cardio protect: cardioprotection against H2O2-induced cell death, primary screen, uHTS, H9c2 cells, ATPLite luminescence; protection from H2O2 cell death, % at 20 µM; H9c2 cardiomyocytes, H2O2 injury protection, 2 h; 360,000 compounds, 0.63% hits;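 active means compounds giving at least 50% protection of heart cells from peroxide-induced death in the single-dose screen, raw or plate-pattern-corrected value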;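 further: 0% = DMSO wells with peroxide and 100% = DMSO wells without peroxide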
PfM18AAP inh: PfM18AAP inhibitors, malaria aminopeptidase, primary screen, biochemical, QFRET, recombinant enzyme; M18 aspartyl aminopeptidase (Plasmodium falciparum 3D7); H-Glu-NHMec fluorogenic cleavage; inhibition, % at 7.35 µM; 290,000 compounds, 1.2% hits; AID 1822, 2009;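 active means inhibition above the campaign mean inhibition over all tested compounds plus 3 SD, cut at about 28% in these data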;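 further: 0% = plate median of test compound wells and 100% = 2 mM ZnCl2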
PfG6PD inh: PfG6PD enzyme inhibitors, primary screen, biochemical, fluorescence intensity, uHTS. glucose-6-phosphate dehydrogenase-6-phosphogluconolactonase (Plasmodium falciparum 3D7). PfGluPho enzyme, NADPH resazurin-diaphorase fluorescence. 350,000 compounds, 0.78% hits. AID 504690, 2011. inhibition, % at 20 µM;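 active means inhibition reaching at least a set limit at 20 µM in the primary screen, cut at about 59% in these data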;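 further: 0% = DMSO wells with substrate and 100% = DMSO wells lacking glucose-6-phosphate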
* marks the source's active call; other numbers are inactive results; · = not tested or not shown.

SMILES | PHOSPHO1 block | ALR inh | Cardio protect | PfM18AAP inh | PfG6PD inh
CCn1nc(C)cc1-c1n[nH]c(=S)n1N | 102* | 1 | 2 | 1 | -1
CS(=O)(=O)c1cccc(C(=O)Nc2nnc(C3=COCCO3)o2)c1 | · | 99* | 1 | · | -3
Cc1cccc(NC(=O)c2nc[nH]c2C(=O)NCc2ccccc2)c1 | · | 3 | 2 | · | 7
CCOc1ccc(NC(=O)c2nn(C)c(C(=O)Nc3ccc(OCC)cc3)c2[N+](=O)[O-])cc1 | 3 | 2 | -6 | 10 | -7
Cc1ccc(NC(=O)CSc2nnc(C)c(=O)n2N)cc1 | -13 | 5 | 0 | -9 | 2
CC(=O)N(c1ccccc1C)C1CCCC1 | 7 | -5 | 19 | -2 | -1
O=[N+]([O-])c1cccc(S(=O)(=O)N/N=C/c2ccc(O)cc2)c1 | -3 | 93* | 0 | 8 | 1
CC(=O)NNC(=S)NCCc1ccccc1 | -2 | 53 | 9 | 30* | 1
CC(=O)Nc1ccc(C2=NN(c3ccccc3)C(c3ccccc3)C2)cc1 (stereo unspecified) | · | 96* | -9 | 7 | -4
Cc1ccc(CSCCNC(=O)c2ccc(C)cc2)cc1 | 62* | -5 | -5 | -14 | 1
COc1cccc(N2CCN(c3ccc4nnc(CCC(=O)Nc5ccc(F)cc5)n4n3)CC2)c1 | 2 | 80* | 9 | -1 | 1
CCOc1ccc2nc(NC(=O)CN3CCC(n4nnc5cc(F)ccc54)CC3)sc2c1 | -8 | -6 | 70* | 3 | -4
Cc1ccc2nc(C(C)(C)C)c(Cc3ccccc3C(F)(F)F)n2c1 | · | · | -10 | · | ·
O=C(NNc1ccccc1)Nc1ccccc1F | 19 | 0 | -6 | 30* | 0
Cc1cc(C(=O)CSc2nnc(-c3ccc(Cl)cc3)n2CC2CCCO2)c(C)n1C (stereo unspecified) | -18 | 14 | 0 | 16 | -7
Cc1cc(NC(=O)CSc2nc3cc(Cl)ccc3s2)no1 | -6 | -9 | -1 | 6 | -8
COc1ccc(C2=NOC(Cn3nc(C(=O)NCc4cccc(C(F)(F)F)c4)cc3-c3ccccc3)C2)cc1 (stereo unspecified) | · | 3 | -1 | · | -9
Cc1cc(O)c(C(C)C)cc1C1(c2cc(C(C)C)c(O)cc2C)OC(=O)c2ccccc21 | -2 | 3 | -17 | -2 | 29
O=C1OC(c2ccccc2)/C(=C(/O)c2ccccc2)C1=O (stereo unspecified) | 8 | 92* | 6 | 18 | -19
CCOc1cc(/C=N/NC(N)=O)cc(Br)c1OCC(=O)Nc1cccc2ccccc12 | -3 | 0 | 57* | 5 | 9
COc1cc(/C=C2\SC(N3CCc4ccccc4C3)=NC2=O)cc(OC)c1OC | -26 | 2 | 52* | 1 | 13
O=C(CN1C(=O)S/C(=C\C=C\c2ccccc2)C1=O)Nc1ccccc1C(=O)O | -5 | 97* | -2 | 13 | -5
Oc1ccc(/C=N/Nc2ncnc3nc[nH]c23)cc1 | 27 | · | -3 | 3 | 4
CC1CCCC(NC(=O)c2cc(S(=O)(=O)N3CCCCC3)c[nH]2)C1C (stereo unspecified) | · | · | -2 | · | ·
Cc1cccc(C)c1N1CCN(S(=O)(=O)c2ccccc2)CC1 | -6 | -5 | -4 | -1 | 10
SMILES | PHOSPHO1 block | ALR inh | Cardio protect | PfM18AAP inh | PfG6PD inh
CCOc1ccc(N=Nc2ccc(O)c3ncccc23)cc1 | 20 | -35 | 27 | -12 | -5
O=C(CCN1CCN(c2ccccc2)CC1)N/N=C/c1ccccc1O | -14 | 84* | 55* | -3 | -14
COc1cccc(N2CCN(C(=O)c3ccc(CS(=O)c4ccc(Cl)cc4)o3)CC2)c1 (stereo unspecified) | 32 | 88* | 14 | -2 | -8
O=C(CSc1nc(=O)n(CCCN2CCOCC2)c2c1CCC2)Nc1ccc([N+](=O)[O-])cc1 | · | 98* | -3 | · | -2
COc1ccccc1NC(=O)C(C)OC(=O)CCSc1ccc(F)cc1 (stereo unspecified) | · | 0 | -4 | · | 4
O=C1CC(c2cccs2)Sc2nc3ccccc3n21 (stereo unspecified) | 18 | -8 | -8 | -6 | 1
O=C(NC(=S)NC(=O)c1ccccc1F)c1ccccc1F | -65 | 89* | 0 | 21 | 7
O=C(CN1C(=O)NC2(CCCC2)C1=O)NCc1ccccc1 | · | 1 | 0 | · | -17
CN(CC(=O)Nc1cccc(S(=O)(=O)N2CCCC2)c1)Cc1ccccc1 | · | 5 | 0 | · | 0
CCCCC1=CC2=CC(=O)C(C)(OC(=O)CCc3ccccc3)C(=O)C2=CO1 (stereo unspecified) | 35 | · | 7 | · | 19
Cc1ccc(C(=O)NC(=S)N2CCN(c3cc(C)ccc3C)CC2)cc1 | 32 | 3 | 2 | 9 | 3
CCOc1ccc(-c2c(=O)n(OCC)c3ccccc3[n+]2[O-])cc1 | 18 | -2 | 0 | -6 | -10
COc1ccc(-c2cc(NC(C)=O)c3ncc(-c4ccc(OC)c(OC)c4)n3c2)cc1OC | · | · | 67* | · | ·
CCOc1cc(C2NC(=O)CCC2[N+](=O)[O-])cc(Br)c1OC (stereo unspecified) | 25 | 5 | 5 | -3 | -2
Cc1cc(C)c(S(=O)(=O)Nc2ccc(N3CCOCC3)cc2)c(C)c1 | 39 | 86* | -1 | 5 | 22
Cc1nc2ccc(S(=O)(=O)NC(C(=O)NCc3ccc4c(c3)OCO4)C(C)C)cc2s1 (stereo unspecified) | -4 | -37 | 4 | -2 | 4
Cc1sc2nc(CSCC(=O)Nc3ccccc3C#N)[nH]c(=O)c2c1C | -2 | 98* | 47 | 12 | 8
O=C(Nc1ccccc1OC(F)F)c1ccc(N2CCCC2=O)cc1 | · | · | 0 | · | -9
CCOC(=O)C1(CCOc2ccccc2)CCN(Cc2ccc3nonc3c2)CC1 | 68* | -3 | -20 | 0 | 19
Cc1nn(Cc2ccc(Cl)cc2Cl)c(C)c1NC(=O)CCl | 6 | 90* | -5 | 2 | -20
COc1cccc(-c2cnc3c(NC=O)cc(-c4cc(C)c(O)c(C)c4)cn23)c1 | · | · | 67* | · | ·
Cc1ccc(S(=O)(=O)N2CCN(CN3C(=O)CC4(CCCC4)C3=O)CC2)cc1 | · | · | 5 | · | -1
CCOC(=O)N1CCC(NC(=O)CSCc2nc(-c3ccc(C)cc3)oc2C)CC1 | 30 | 58 | -7 | -15 | -1
CCCc1nc2n[nH]c(N)c2c2c1CCC2 | 14 | 3 | 1 | -7 | 7
CCOC(=O)c1cc(-c2ccccc2)sc1N | -26 | 99* | 4 | 6 | 57
O=C(CCN1CCCC1)c1cccs1 | 27 | 98* | -14 | -3 | -12
O=C(CCC(=O)N1CCOc2ccccc21)NCCN1CCOCC1 | 5 | 3 | 11 | -2 | 5
